Assay results published in PubChem BioAssay AID865 (The Scripps Research Institute Molecular Screening Center, 2007).
The list shows a part of the results. A number with no mark means an inactive call.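 How the source made its calls: active means activation above the screen-wide mean activation plus 3 SD (cut at about 8% in these data); inactive means the rest.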

Assay: nonspecific BLA reporter activation – CHO NFAT-bla cells, FRET readout, counter-screen for GALR2 agonist project, confirmation (AID 865);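 further: 0% = DMSO with PBS wells and 100% = thapsigargin positive control wells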
Conditions: beta-lactamase FRET activation, at 5.6 µM, hits give high values

Work on Cc1cccc(N2C(=O)NC(=O)/C(=C\c3cnn(-c4ccccc4)c3)C2=O)c1 yielded an activation of 0.39%.
